Common to all, as to format: functional
The subject of test [1] is Plasmodium falciparum. Nature of the test: GSK_TCMDC: Inhibition of Plasmodium falciparum 3D7 in whole red blood cells, using parasite LDH activity as an index of growth. Test compounds present at 2uM.
Test [2] relates to Plasmodium falciparum. Nature of the test: GSK_TCMDC: Inhibition of Plasmodium falciparum Dd2 in whole red blood cells, using parasite LDH activity as an index of growth. Test compounds present at 2uM.
The next test deals with HepG2. Nature of the test: GSK_TCMDC: Percent inhibition of human HepG2 cell line. Test compounds present at 10uM.

Structures are written as SMILES.

Broadly, the Inhibition is the drop in the measured response relative to a control, in per cent. Read a high Inhibition as strong suppression. For the compound `Cc1ccc(-c2nnc(Nc3ccc(OCC(N)=O)cc3)c3ccccc23)cc1S(=O)(=O)NCC1CCCO1` (configuration not stated), the Inhibition with Plasmodium falciparum [1] worked out at 92%; in the test on Plasmodium falciparum [2], 70%; with HepG2, 0%.
With `O=C(NC1CC1)c1ccc(N2CCC(Cc3ccccc3)CC2)nc1.O=C(O)C(F)(F)F`, the Inhibition is reported as 95% with Plasmodium falciparum [1], 92% with Plasmodium falciparum [2] and 13% in the test with HepG2.
The like results for `Cc1cc(C(F)(F)F)n2nc(C(=O)N(Cc3cncn3Cc3ccccc3F)CC3CC3)cc2n1` were, in that order, 100%, 100% and 0%.
Regarding `COc1cccc(-c2cccc(NC(=O)C3CCN(Cc4ccc(O)cc4)CC3)c2)c1`, the Inhibition worked out at 97% with Plasmodium falciparum [1], 97% with Plasmodium falciparum [2] and 9% with HepG2.
Consider `CCOc1ccccc1CON1C(N)=NC(N)=NC1(C)C`, for which the Inhibition in the test on Plasmodium falciparum [1] amounted to 90%; with Plasmodium falciparum [2], 1%; in the test with HepG2, 66%.
Turning to `O=C(Nc1ccc(OC2CCN(Cc3ccccc3)C2)c(Cl)c1)c1ccc(F)cc1.O=C(O)C(F)(F)F` (configuration not stated), the Inhibition stood at 90% in the test with Plasmodium falciparum [1], 87% with Plasmodium falciparum [2] and 7% in the test on HepG2.
On the same counts, the results for `N#Cc1ccc(CN2CCC(Oc3ccc(NC(=O)c4ccco4)cc3Cl)C2)cc1.O=C(O)C(F)(F)F` (configuration not stated) are 95%, 95% and 13%.
On the same counts, the results for `CN1CCC(Oc2cc(NC(=O)Nc3ccc(-c4ccncc4)c(C(F)(F)F)c3)ccc2Cl)CC1` are 100%, 92% and 30%.
For `Cl.Cn1c2ccccc2c2c3ccccc3c(CNC(CO)(CO)CO)cc21`, the figures for the Inhibition with Plasmodium falciparum [1], in the test on Plasmodium falciparum [2] and in the test with HepG2 were 96%, 78% and 67%, respectively.
The like results for `Br.CCC1N=C(N)N=C(N)N1OCCCOc1c(Cl)cc(Cl)cc1Cl` (configuration not stated) were, in that order, 95%, 96% and 67%.
In the case of `CN(C)CCN(C)C(=O)c1cc(-c2ccncc2)c(-c2ccc(Cl)c(O)c2)o1.Cl`, the Inhibition in the test on Plasmodium falciparum [1] was found to be 97%; in the test with Plasmodium falciparum [2], 34%; with HepG2, 0%.
In the case of `O=C(Nc1cccc(-c2cc(-c3c(Cl)cccc3Cl)no2)c1)c1cnc2ccccc2c1`, the results for the Inhibition in the test with Plasmodium falciparum [1], with Plasmodium falciparum [2] and with HepG2 were 87%, 34% and 0%, respectively.
The like results for `CC(=O)c1c(Cc2ccccc2Cl)c[nH]c1C` were, in that order, 95%, 53% and 0%.
As for `CC(C)(C)Nc1nc(Nc2cccc([N+](=O)[O-])c2)nc(-n2ccnc2)n1`, the Inhibition in the test on Plasmodium falciparum [1] amounted to 98%; with Plasmodium falciparum [2], 41%; in the test on HepG2, 10%.
On the same counts, the results for `COc1ccc2ccccc2c1CNCC1CCN(CC2CCCCC2)CC1.O=C(O)C(F)(F)F` are 98%, 27% and 23%.
On the same counts, the results for `CCCCOC(=O)C1=C(C)NC2=C(C(=O)CC(c3ccc(OC)c(OC)c3)C2)C1c1ccc(O)cc1` (configuration not stated) are 90%, 75% and 0%.
On the same counts, the results for `COC1(C)Oc2ccc3cccc([N+](=O)[O-])c3c2C1=O` (configuration not stated) are 98%, 0% and 3%.
`Cl.FC(F)(F)c1ccc2c(NCCNc3ccnc4cc(C(F)(F)F)ccc34)ccnc2c1`: the figures for the Inhibition in the test on Plasmodium falciparum [1], with Plasmodium falciparum [2] and in the test with HepG2 were 100%, 100% and 21%, respectively.
In the case of `COc1cc2nc(NCCN3CCOCC3)n3nc(-c4ccccc4)nc3c2cc1OC`, the Inhibition in the test on Plasmodium falciparum [1] is recorded as 96%; in the test on Plasmodium falciparum [2] it was 98%; in the test with HepG2, 15%.
As to `Cc1cnc(N)c(/C=C/c2cncc(C(=O)NCCc3ccc(Cl)cc3Cl)c2)c1.Cl`, the Inhibition with Plasmodium falciparum [2] was found to be 100%; in the test on HepG2 it was 2%.
Turning to `COc1cc2nc(C)nc(Nc3ccc(Cc4ccccc4)cc3)c2cc1OC.Cl`, the Inhibition came out at 100% in the test with Plasmodium falciparum [1], 99% in the test with Plasmodium falciparum [2] and 16% in the test on HepG2.
The like results for `CC(=O)N(C)c1cccc(C(=O)Nc2ccc(-c3cccc(-c4nc5cc(C(F)(F)F)ccc5[nH]4)c3)cc2)c1` were, in that order, 94%, 10% and 79%.
Regarding `CC(C)Oc1ccc(C=CC(=O)Nc2noc3ccccc23)cc1`, the figures for the Inhibition with Plasmodium falciparum [1], with Plasmodium falciparum [2] and in the test with HepG2 were 96%, 95% and 2%, respectively.
The like results for `CON=C1CCC(Cn2ccnc2)(c2ccc(Cl)cc2Cl)CC1` (configuration not stated) were, in that order, 100%, 56% and 7%.
The like results for `Cc1cccc2nc(-c3ccc(-c4cccc(NC(=O)Nc5ccc6c(c5)OCO6)c4)cc3)[nH]c12` were, in that order, 100%, 39% and 28%.
Take `CC(C)(C)C(=O)Nc1ccc(C(=O)Nc2cccc(-c3nc4ccccc4[nH]3)c2)cc1`: the Inhibition with Plasmodium falciparum [1] is reported as 96%; in the test with Plasmodium falciparum [2] it was 62%; with HepG2, 56%.
On the same counts, the results for `Cc1[nH]c(C)c(-c2ccc(OCCCc3ccccn3)cc2)c(=O)c1Br.Cl` are 98%, 97% and 0%.
On the same counts, the results for `CC(O)C1CCCCN1C(=O)c1cccc(-c2cccc(-c3nc4ccccc4[nH]3)c2)c1` (configuration not stated) are 99%, 76% and 20%.
As to `Cc1cc(NCCc2cccc(F)c2)nc(NC(=N)Nc2cccc(C(F)(F)F)c2)n1`, the Inhibition with Plasmodium falciparum [1] is recorded as 100%; in the test on Plasmodium falciparum [2], 99%; in the test with HepG2 it was 42%.
On the same counts, the results for `COc1ccc(F)cc1-c1ccccc1CNC(=O)CN(C)S(=O)(=O)c1cc(C)cc(Cl)c1C` are 92%, 73% and 0%.
The like results for `NC(=O)c1ccccc1Nc1nc(Nc2ccc(N3CCOCC3)cc2)ncc1[N+](=O)[O-].O=C(O)C(F)(F)F` were, in that order, 98%, 96% and 53%.

For the origin of these results see ChEMBL document CHEMBL1157539, “Thousands of chemical starting points for antimalarial lead identification” (Nature, 2010).
